What all share (test): qHTS profiling for inhibitors of Plasmodium falciparum proliferation (AID 504749); note: nearly all actives have a fitted effect of over 60% in size
Conditions in all cases: P. falciparum in erythrocytes, SYBR Green DNA, 72 h; series mostly up to 28.7 µM
A general note: Quantitative high-throughput screening tests each substance at several concentrations.

One assay deals with CP265. The procedure, abridged:
(§1)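 Infected RBCs, 0.3% parasitemia/2.5% Hct final; cpd 72 h, 37 C, 5% CO2; lysis buffer with saponin/triton/SYBR Green I, o/n RT dark; FI 485/535; norm. to artemisinin (0.29 uM) and DMSO.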

The subject of the next assay is CP266. The procedure, abridged: as §1
The test system of a further assay is CP268. The procedure, abridged:
as §1

In another assay the test system is CP269. In a few lines: as §1
In a further assay the test system is CP286. The procedure, abridged: as §1
In a further assay the test system is CP291. The procedure, abridged:
as §1

The subject of the next assay is CP297. In a few lines: as §1
For another assay, the system named is CP305. The procedure, abridged:
as §1

A further assay relates to CP325. The procedure, abridged: as §1
In a further assay the test system is CP329. The procedure, abridged: as §1
The test system of a further assay is CP335. The procedure, abridged: as §1
Another assay deals with DFO2036. The procedure, abridged: as §1
A further assay has as its system DIV14. In a few lines:
as §1

The test system of the next assay is DIV17. In a few lines: as §1
A further assay deals with DIV30. The procedure, abridged:
as §1

The test system of another assay is Dd2. The procedure, abridged:
as §1

The next assay deals with ECU. The procedure, abridged:
as §1

The subject of a further assay is GB4. In a few lines:
as §1

The subject of a further assay is FAB9. The procedure, abridged: as §1
Another assay relates to CP315. The procedure, abridged:
as §1

Inconclusive results are not listed. Calls of active or inactive are those of the source. Calls come from the whole dose curve; as a rule, active = well fitted inhibition curve with a large enough effect; inconclusive = small, poorly fitted or top-dose-only effect; inactive = flat fitted curve, though single readings scatter.
Potency is the fitted concentration of half-maximal effect.

As to `CCCCCCCCCCCCCCCC[n+]1ccccc1`, the Potency with CP265 was 8.91 µM (active); in the assay with CP266, 13.5 µM (active); in the assay on CP268, 9.53 µM (active); with CP269, 5.36 µM (active); in the assay on CP286, 2.51 µM (active); in the assay on CP291, 6.01 µM (active). The Potency in the assay on CP297 is 5.36 µM (active); with CP305 it was 6.75 µM (active); in the assay with CP325 it was 5.36 µM (active); with CP329, 7.57 µM (active); with CP335 it was 6.75 µM (active); in the assay with DFO2036 it was 5.62 µM (active). Also, the Potency with DIV14 is 6.75 µM (active); in the assay on DIV17, 6.75 µM (active); in the assay with DIV30, 13.5 µM (active); in the assay with Dd2 it was 10 µM (active); in the assay with ECU it was 7.08 µM (active); in the assay with GB4, 3.38 µM (active).
On to `CC(NCCC(c1ccccc1)c1ccccc1)c1ccccc1` (stereo unspecified), for which the Potency in the assay on CP268 is 13.5 µM (active); in the assay on CP269, 16.9 µM (active); with CP286 it was 3.98 µM (active); in the assay with CP291, 13.5 µM (active); in the assay with CP305 it was 13.5 µM (active); in the assay on CP325, 15.1 µM (active). Moreover, the Potency with CP335 is 4.78 µM (active); with DIV14 it was 5.36 µM (active); in the assay on DIV17, 6.01 µM (active); in the assay on DIV30, 8.49 µM (active); in the assay with Dd2 it was 8.91 µM (active); in the assay on ECU, 7.94 µM (active). The Potency with GB4 was 15.1 µM (active).
With `Nc1ccc2cc3ccc(N)cc3nc2c1`, the Potency is 3.55 µM (active) with CP286; 6.01 µM (active) in the assay with CP335; 6.01 µM (active) with DIV14; 12 µM (active) in the assay with DIV17; 8.91 µM (active) with FAB9; 13.5 µM (active) in the assay on GB4.
As to `CN1CCC(Nc2ncc3ncnc(Nc4ccc(F)c(Cl)c4)c3n2)CC1`, the Potency is 11.2 µM (active) in the assay with CP286; 15.1 µM (active) with CP291; 9.53 µM (active) in the assay on CP335; 10.7 µM (active) in the assay with DIV14; 8.49 µM (active) with DIV17; 7.94 µM (active) in the assay on Dd2. In addition, the values for the Potency with ECU and in the assay with GB4 were 12.6 µM (active) and 13.5 µM (active), respectively. In the assay with CP315, the Potency entry is “inactive”.
With `CN1CCCN(C(c2ccccc2)c2ccc(Cl)cc2)CC1` (stereo unspecified), the Potency is 5.01 µM (active) in the assay on CP265; 11.2 µM (active) in the assay on CP286; 12 µM (active) in the assay with CP335; 1.69 µM (active) with DIV14; 1.51 µM (active) in the assay on DIV17; 13.5 µM (active) with GB4. Also, the Potency result in the assay on CP315 is “inactive”.
With `CCCCCCCCCCCCCC[N+](C)(C)C`, the Potency in the assay on CP265 is 8.91 µM (active); in the assay with CP266, 10.7 µM (active); with CP268 it was 8.49 µM (active); in the assay with CP269, 5.36 µM (active); in the assay on CP286, 2.51 µM (active); in the assay with CP291 it was 4.78 µM (active). In addition, the Potency is 10.7 µM (active) with CP297; 5.36 µM (active) in the assay with CP305; 5.36 µM (active) with CP315; 6.01 µM (active) in the assay with CP325; 5.36 µM (active) with CP329; 4.26 µM (active) in the assay on CP335. Moreover, the Potency with DFO2036 is 4.47 µM (active); with DIV14, 6.75 µM (active); in the assay on DIV17, 7.57 µM (active); with DIV30, 6.75 µM (active); in the assay on Dd2 it was 6.31 µM (active); in the assay on ECU it was 4.47 µM (active). For the same compound, the results for the Potency in the assay with FAB9 and with GB4 were 11.2 µM (active) and 5.36 µM (active), respectively.
For `O=[N+]([O-])c1ccc(O)c2ncccc12`, the Potency with Dd2 is 12.6 µM (active); with GB4 it was 15.1 µM (active).
For `O=C(Nc1ccc(Cl)cc1)Nc1ccc(Cl)c(Cl)c1`, the Potency is 3.55 µM (active) in the assay on CP265; 8.49 µM (active) in the assay on CP266; 4.26 µM (active) in the assay on CP268; 6.01 µM (active) in the assay with CP269; 2.24 µM (active) with CP286; 4.78 µM (active) in the assay on CP291. Also, the Potency with CP297 was 7.57 µM (active); in the assay with CP305 it was 4.78 µM (active); in the assay on CP325, 4.26 µM (active); in the assay with CP329, 8.49 µM (active); with CP335, 3.38 µM (active); with DFO2036 it was 2.82 µM (active). Besides, the Potency with DIV14 was 1.35 µM (active); in the assay on DIV17, 0.953 µM (active); in the assay on DIV30 it was 1.69 µM (active); in the assay with ECU, 3.55 µM (active); with FAB9, 5.01 µM (active); in the assay on GB4, 2.39 µM (active). In the assay with CP315, the Potency entry was “inactive”.
Regarding `CCCCCCCCCCCCCCCC[N+](C)(C)Cc1ccccc1`, the Potency in the assay on CP265 was 3.98 µM (active); with CP266, 9.53 µM (active); in the assay with CP268 it was 12 µM (active); with CP269 it was 7.57 µM (active); in the assay with CP286 it was 2.82 µM (active); in the assay with CP291, 15.1 µM (active). Also, the Potency in the assay with CP297 was 13.5 µM (active); with CP325, 9.53 µM (active); in the assay with CP329, 10.7 µM (active); in the assay with CP335, 12 µM (active); with DFO2036, 2.82 µM (active); in the assay on DIV14, 8.49 µM (active). The Potency in the assay with DIV17 is 8.49 µM (active); in the assay on DIV30, 15.1 µM (active); in the assay on ECU, 3.16 µM (active); in the assay with FAB9 it was 10 µM (active); in the assay with GB4 it was 5.36 µM (active).
For the compound `Nc1ncnc2nc[nH]c12`, the Potency entry in the assay with CP265, with CP266, in the assay with CP268, in the assay on CP269, in the assay with CP286 and with CP291 was “inactive” throughout. Also, the Potency entry with CP297, in the assay with CP305, in the assay on CP315, in the assay with CP325, in the assay with CP329 and in the assay on CP335 was “inactive” throughout. The Potency result in the assay with DFO2036, in the assay with DIV14, with DIV17, in the assay with DIV30, in the assay with Dd2 and in the assay on ECU was “inactive” in each case. Moreover, the Potency entry in the assay with FAB9 and in the assay on GB4 was “inactive” each time.
As for `O=S(=O)(O)c1ccc2nc(-c3ccccc3)[nH]c2c1`, the Potency entry in the assay with CP265, in the assay on CP266, in the assay with CP268, with CP269, in the assay on CP286 and in the assay with CP291 was “inactive” in each case. Further, the Potency entry in the assay on CP297, in the assay on CP305, in the assay with CP315, with CP325, in the assay with CP329 and with CP335 was “inactive” throughout. Besides, the Potency result in the assay on DFO2036, in the assay with DIV17, with DIV30, in the assay on Dd2, with ECU and in the assay with FAB9 was “inactive” in each case. The Potency entry in the assay with GB4 was “inactive”.
On to `Nc1c2ccccc2nc2ccccc12`, for which the Potency in the assay with CP266 was 13.5 µM (active); in the assay on CP268 it was 13.5 µM (active); in the assay with CP269, 13.5 µM (active); in the assay with CP286, 5.01 µM (active); with DFO2036, 5.01 µM (active); in the assay with DIV14, 8.49 µM (active). The Potency in the assay with DIV17 is 7.57 µM (active); in the assay with DIV30, 15.1 µM (active); in the assay on Dd2, 12.6 µM (active); in the assay with ECU, 10 µM (active); in the assay with GB4, 10.7 µM (active).

The values above are taken from PubChem BioAssay (NCATS).
